Hit rate of the full screen: of about 220,000 compounds, about 830 (0.38%) were called active.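 How the source made its calls: active means compound inhibiting the enzyme by more than half at any dose during confirmatory dose-response retesting; inconclusive means strong single-dose inhibitors picked by rank but not retested; inactive means the rest.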 Not all results are given here. Potency and affinity values are given separately.
What follows are molecules tested against Leucine aminopeptidase (Plasmodium falciparum (isolate 3D7)) (UniProt Q8IL11) (assay: P. falciparum M17LAP inhibitors, primary screen, biochemical, fluorogenic H-Leu-NHMec substrate, 1536-well (AID 1619;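 further: plate controls were full reaction with DMSO carrier for no effect and no enzyme background for full effect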)). Details: recombinant M17LAP, H-Leu-NHMec fluorogenic kinetic assay; at 30 µM; hits give high values.
Sequence of Leucine aminopeptidase (Plasmodium falciparum (isolate 3D7)) (Q8IL11 whole entry, looked up): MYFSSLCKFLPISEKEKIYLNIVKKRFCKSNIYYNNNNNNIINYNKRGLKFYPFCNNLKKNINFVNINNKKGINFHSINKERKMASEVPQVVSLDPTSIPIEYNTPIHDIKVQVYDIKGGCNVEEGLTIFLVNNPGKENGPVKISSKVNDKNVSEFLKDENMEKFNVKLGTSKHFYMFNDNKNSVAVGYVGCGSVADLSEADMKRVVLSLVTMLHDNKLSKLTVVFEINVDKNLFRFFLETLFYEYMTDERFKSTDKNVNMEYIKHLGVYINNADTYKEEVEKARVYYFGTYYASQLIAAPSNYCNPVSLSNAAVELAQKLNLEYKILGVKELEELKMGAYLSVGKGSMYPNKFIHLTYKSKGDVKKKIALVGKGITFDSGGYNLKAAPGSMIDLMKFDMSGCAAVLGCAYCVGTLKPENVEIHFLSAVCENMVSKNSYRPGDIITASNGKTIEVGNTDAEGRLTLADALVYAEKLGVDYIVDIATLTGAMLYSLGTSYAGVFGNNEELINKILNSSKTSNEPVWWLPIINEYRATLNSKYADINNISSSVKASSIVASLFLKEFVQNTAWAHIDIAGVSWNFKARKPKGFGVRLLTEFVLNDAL

inhibition, inactive:
O=C(COc1ccc(S(=O)(=O)N2CCCCC2)cc1)NC1CCCCC1 0.02%
O=C(NC(Cc1ccccc1)C(=O)O)/C(=C\c1ccccc1F)NC(=O)c1ccccc1 (stereo not given) 32.3%
O=C(NCc1ccco1)c1ccc(F)c(S(=O)(=O)N2CCCCC2)c1 8.34%
C#CCOc1nc(OCC#C)nc(OCC#C)n1 -14.6%
CC(C)(C)[C@@H]1C=C(C(=O)N2CCOCC2)O[C@H](OCc2ccc(CO)cc2)C1 0.65%
COc1ccccc1CNC(=O)COC(=O)Cc1c(F)cccc1Cl -4.41%
CC(C)C(=O)Nc1ccc(NC(=S)NC(=O)c2cc3ccccc3o2)cc1 -4.08%
COc1ccc(OC)c(NC(=S)N(CCc2c(C)[nH]c3ccc(C)cc23)Cc2cccs2)c1 3.79%
Cc1csc(NC(=O)c2cc(=O)[nH]c3ccc(S(=O)(=O)N4CCOCC4)cc23)n1 -22.8%
COc1ccc(/C=N/NC(=O)CSCC(=O)Nc2ccccc2)cc1 -7.59%
O=C(CSc1nc2ccccc2o1)N/N=C/c1ccccc1 17.4%
COc1ccc(/C=N/NC(=O)CC(=O)N/N=C/c2ccc(OC)cc2)cc1 14.7%
CSc1nc(C)cc(SCC(=O)N/N=C/c2ccccc2)n1 -5.92%
Cc1cc(C(=O)Nc2ccccc2N2CCOCC2)ccc1[N+](=O)[O-] 8.21%
O=C(c1ccc(CN2CCOCC2)cc1)N1CCN(c2ccccc2)CC1 3.18%
Cc1ccc(C)c(NC(=O)c2ccc(S(=O)(=O)C(F)F)cc2)c1 -0.05%
COc1ccccc1N1CCN(C(=O)c2cc(C(C)(C)C)oc2C)CC1 13.9%
O=C1OCCC1Sc1nc2ccccc2c(=O)n1-c1ccc(F)cc1 (stereo not given) -2.24%
CCC1=Nc2cc(C(=O)O)ccc2Sc2ccc(Cl)cc21 7.99%
CCOc1ccccc1Nc1nnc(SCC(=O)Nc2ccc3[nH]c(=O)[nH]c3c2)s1 -4.13%
CCOc1ccccc1Nc1nnc(SCC(=O)Nc2cc(C)on2)s1 -0.81%
Cc1ccc(C(=O)NC(Cc2c[nH]c3ccccc23)C(=O)O)cc1 (stereo not given) 17.6%
Cc1ccc(C)c(OCC(=O)NC(Cc2c[nH]c3ccccc23)C(=O)O)c1 (stereo not given) -8.94%
CC(C)C(=O)Nc1nc2c(c(=O)[nH]1)CCCC2 3.8%
CCc1n[n+](CC(=O)c2ccccc2)c(N)s1 -0.05%
COc1ccc(-c2[nH]ncc2/C=C(/C#N)C(=O)NC2CCCCCC2)cc1 -2.26%
COc1ccc(-c2[nH]ncc2/C=C(/C#N)C(=O)NC2CCCCC2)cc1 0.03%
O=C(c1cc(-c2ccccc2)on1)N1CCN(Cc2ccc3c(c2)OCO3)CC1 -6.81%
Cc1ccccc1NC(=O)CSc1ccsc1[N+](=O)[O-] 8.37%
CCc1ccccc1NC(=O)CSc1ccsc1[N+](=O)[O-] 6.13%
Cc1cccc(C(=O)N2CCCCCC2)c1[N+](=O)[O-] -0.16%
CCN1CCN(CC(O)COCc2ccccc2)CC1 (stereo not given) 8.64%
CCCN(C(=O)/C=C/c1ccco1)c1c(N)n(Cc2ccccc2)c(=O)[nH]c1=O 12.1%
Cc1nn(C(C)C(=O)NC2C(=O)N3C(C(=O)O)=C(CSc4nnnn4C)CSC23)cc1Cl (stereo not given) 48.7%
Cn1nnnc1SCC1=C(C(=O)O)N2C(=O)C(NC(=O)C3CC3c3ccccc3)C2SC1 (stereo not given) 20.4%
COc1ccc(Cn2cnc3c([N+](=O)[O-])c(C)c(C)cc32)cc1 16.7%
O=C(Cc1csc(N2CCOCC2)n1)N/N=C/c1ccc(F)cc1 45.5%
COc1ccccc1NC(=O)Nc1cc(C(C)C)ccc1C 3.16%
CCOc1cc(/C=C2\C(=O)N(CCc3ccc(OC)c(OC)c3)C(C)=C2C(=O)OC)ccc1O 7.43%
COc1cc(/C=C2/NC(=O)N(Cc3ccccc3F)C2=O)ccc1O -1.31%
COc1ccc(C(=O)Nc2ccc(Cl)cc2C(=O)NCCN2CCOCC2)cc1 5.43%
Cc1ccc(S(=O)(=O)NNC(=O)CC#N)cc1 5.13%
COc1ccccc1N1C(=N)S/C(=C\c2ccc(-c3ccccc3C(=O)O)o2)C1=O 61.1%
N=C1S/C(=C\c2ccco2)C(=O)N1c1ccc2c(c1)OCO2 6.49%
Cc1cccc(NC(=O)CN2C(=O)S/C(=C\c3ccc(-c4cccc(C(=O)O)c4C)o3)C2=O)c1 4.08%
COc1cc(/C=C2\SC(=N)N(c3ccc4c(c3)OCO4)C2=O)cc(OC)c1O 1.69%
O=C(COC(=O)Cc1ccc(Br)cc1)NCC1CCCCC1 1.79%
CCOC(=O)N1CCN(C(=O)CSc2ccc(-c3cccnc3)nn2)CC1 -5.54%
Oc1ccc(-c2nc3ccccc3s2)c(O)c1 -4.82%
Cc1c(O)ccc(-c2n[nH]c(C(=O)O)c2-c2nc3ccccc3s2)c1O -2.67%
Cc1nc2ccccn2c1C(=O)CSc1ccccc1 24.3%
CCOC(=O)Cc1n[nH]c(=O)c2ccccc12 1.58%
O=C(NCc1ccccn1)c1cc(-c2ccccc2)on1 8.29%
CC(C)OC(=O)CSc1nnc(-c2ccco2)n1N 6.79%
COC(=O)CSc1nnc(-c2ccco2)n1-c1ccc(C)cc1 13.9%
CCOC(=O)CSc1nnc(-c2ccoc2C)n1-c1ccc(C)cc1 14.1%
CCOC(=O)CSc1nnc(-c2ccco2)n1-c1ccccc1 11.8%
Cc1ccc(OCCn2c(=O)oc3ccc(C)cc32)cc1 13.7%
Cn1c(SCC(N)=O)nnc1C1CCN(C(=O)NC2CCCCC2)CC1 -3.93%
COc1ccc(OC)c(NC(=O)C2CC(C)=C(C)CC2C(=O)O)c1 (stereo not given) 34.4%
COc1ccc(OC)c(NC(=O)C2CCCCC2C(=O)O)c1 (stereo not given) 40.9%
COc1ccc(C(C)(C)C)cc1NC(=O)C1C2C=CC(C2)C1C(=O)O (stereo not given) 7.82%
COc1ccc(C)cc1NC(=O)C1CCCCC1C(=O)O (stereo not given) 52.8%
COc1ccc2cc(C(c3nnnn3CCc3ccccc3)N3CCCC(C)C3)c(=O)[nH]c2c1 (stereo not given) 10.6%
CCCCNS(=O)(=O)c1ccc(S(=O)(=O)N2CCC3(CC2)OCCO3)cc1 -5.01%
COC(=O)C1=C(NC(=O)COc2ccc(Cl)cc2Cl)CCS1 49.6%
COc1ccc(N/N=C(/C#N)S(=O)(=O)C(C)(C)C)cc1 5.23%
CC(C)(C)c1ccc(N/N=C(\C#N)S(=O)(=O)C(C)(C)C)cc1 23.4%
CC(C)(C)S(=O)(=O)/C(C#N)=N/Nc1ccc(Cl)cc1 12.6%
CC(C)(C)S(=O)(=O)/C(C#N)=N/Nc1ccc(C#N)cc1 19.9%
CC(C)(C)S(=O)(=O)/C(C#N)=N/Nc1ccc(S(C)(=O)=O)cc1 43.2%
CC(C)(C)S(=O)(=O)/C(C#N)=N/Nc1ccc(S(N)(=O)=O)cc1 16.4%
Cn1c(SCc2ccc(Cl)cc2)nc(C(F)(F)F)cc1=O -4.09%
CCN(CC)C(=O)C(=O)c1cn(CC(=O)NCC2CCCO2)c2ccccc12 (stereo not given) -6.14%
Cc1cccc(NC(=O)c2nc[nH]c2C(=O)NCC(=O)OC(C)(C)C)c1 -3.35%
O=C(NCC1CCCO1)c1csc(Nc2cccc3ccccc23)n1 (stereo not given) 4.77%
O=C(COc1cccc(NC(=O)c2ccco2)c1)c1ccccc1 -14.2%
O=C(NCCN1CCOCC1)c1ccc(NC(=O)C2COc3ccccc3O2)cc1 (stereo not given) 3.85%
CCOc1ccc(-n2c(COc3ccccc3)nnc2SCC(N)=O)cc1 -3.38%
Cc1nn(CC(=O)Nc2ccccc2)c(=O)c2ccccc12 20%
Cc1ccc(NC(=O)Cn2nc(C)c3ccccc3c2=O)cc1 23.3%
CCNC(=S)NNC(=O)c1csc2c1CCC(C)C2 (stereo not given) -1.92%
Cc1scc(C(=O)NNC(=O)CCC(=O)O)c1C 1.05%
CC(C)(C)C1CCc2c(C(=O)N/N=C/c3cccs3)csc2C1 (stereo not given) 1.12%
CC1=C(C)CC(C(=O)NNC(=O)c2csc(C)c2C)C(C(=O)O)C1 (stereo not given) 44.2%
CC1=C(C)CC(C(=O)NNC(=O)c2ccccc2)C(C(=O)O)C1 (stereo not given) 32.1%
CC(C)(C)C1CCc2c(C(=O)NNC(=O)/C=C/C(=O)O)csc2C1 (stereo not given) 43.8%
COCc1cc(C)nc(SCc2nc3ccccc3c(=O)[nH]2)c1C#N -5.07%
CCOC(=O)c1cc(-c2ccccc2)sc1NC(=O)C(C)N1C(=O)c2ccccc2C1=O (stereo not given) -1.18%
Nc1cc(-c2ccco2)no1 -0.59%
O=C1c2[nH]nc(-c3ccccc3O)c2C(c2ccccc2F)N1Cc1ccco1 (stereo not given) 16%
O=C(C(c1ccccc1)c1ccccc1)N1CCN(c2ccccn2)CC1 4.89%
COc1ccc2sc(N3C(=O)CC(Cc4cccc(C)c4)C3=O)nc2c1 (stereo not given) 29.4%
CC(=O)c1nc(N2C(=O)C3CC=C(C)CC3C2=O)sc1C (stereo not given) 7.37%
CCOC(=O)/C(=C\c1ccc([N+](=O)[O-])o1)NC(=O)c1ccccc1 -88.3%
